According to PubChem BioAssay AID1159580 (chemical genetic matrix, 2015):
Where “and” joins values, the source holds several entries; their conditions need not be identical. Identical values can stand only once. About 2,000 (36%) of roughly 5,500 compounds were called active. Roughly 18% stayed inconclusive and do not appear here. No stated cut-off is given here; in the data, active means normalized growth mostly below about 0.91 (no sharp cut-off); inconclusive means no clear call, values can overlap the other calls; inactive means mostly above about 0.92. This is one part of the list.

Assay: chemical genetic growth profiling, strain panel (AID 1159580);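 further: tested at 20 µM; growth read once vehicle control cultures reached saturation at 30 °C; 1 = growth at the plate median or of vehicle wells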
Details: S. cerevisiae deletion strains, growth OD

Measured: normalized growth

NC(=O)c1cc[n+](CC2=C(C(=O)O)N3C(=O)C(NC(=O)C(c4ccccc4)S(=O)(=O)[O-])C3SC2)cc1 (centres undefined)
inactive: locus YAL013W, strain DEP1, stronger effect = lower value 0.983 | locus YAL021C, strain ccr4, stronger effect = lower value 1.01 | locus YAL026C, strain drs2, stronger effect = lower value 0.997 | locus YAL030W, strain snc1, stronger effect = lower value 1.01 | locus YBL061C, strain skt5, stronger effect = lower value 0.994 | locus YBR009C, strain hhf1, stronger effect = lower value 1.02 | locus YBR021W, strain FUR4, stronger effect = lower value 0.97 | locus YBR023C, strain chs3, stronger effect = lower value 0.997 | locus YBR171W, strain sec66, stronger effect = lower value 1 | locus YBR229C, strain ROT2, stronger effect = lower value 0.989 | locus YBR231C, strain swc5, stronger effect = lower value 1 | locus YBR279W, strain paf1, stronger effect = lower value 0.993 | locus YCL011C, strain gbp2, stronger effect = lower value 1.02 | locus YCL016C, strain dcc1, stronger effect = lower value 1.01 | locus YCL029C, strain bik1, stronger effect = lower value 0.992 | locus YCL069W, strain vba3, stronger effect = lower value 1.02 | locus YCR088W, strain abp1, stronger effect = lower value 0.987 | locus YDL005C, strain med2, stronger effect = lower value 0.998 | locus YDL035C, strain GPR1, stronger effect = lower value 0.989 | locus YDL040C, strain nat1, stronger effect = lower value 1 | locus YDL074C, strain BRE1, stronger effect = lower value 1.02 | locus YDL101C, strain DUN1, stronger effect = lower value 0.994 | locus YDL134C, strain PPH21, stronger effect = lower value 0.973 | locus YDL185W, strain tfp1, stronger effect = lower value 0.995 | locus YDL192W, strain arf1, stronger effect = lower value 0.984 | locus YDR001C, strain nth1, stronger effect = lower value 0.99 | locus YDR069C, strain doa4, stronger effect = lower value 0.98 | locus YDR101C, strain arx1, stronger effect = lower value 1 | locus YDR137W, strain rgp1, stronger effect = lower value 1.02 | locus YDR150W, strain NUM1, stronger effect = lower value 0.988 | locus YDR159W, strain sac3, stronger effect = lower value 0.997 | locus YDR162C, strain NBP2, stronger effect = lower value 0.981 | locus YDR195W, strain ref2 0.988 | locus YDR297W, strain sur2, stronger effect = lower value 1 | locus YDR318W, strain mcm21, stronger effect = lower value 0.986 | locus YDR334W, strain swr1, stronger effect = lower value 0.994 | locus YDR335W, strain msn5, stronger effect = lower value 0.984 | locus YDR388W, stronger effect = lower value 0.992 | locus YDR392W, strain spt3, stronger effect = lower value 1.04 | locus YDR502C, strain sam2, stronger effect = lower value 0.987 | locus YEL003W, strain gim4, stronger effect = lower value 0.985 | locus YEL037C, strain rad23, stronger effect = lower value 0.999 | locus YEL061C, strain CIN8 (second series), stronger effect = lower value 0.99 | locus YEL061C, strain CIN8, stronger effect = lower value 0.994 | locus YER015W, strain faa2, stronger effect = lower value 1.02 | locus YER016W, strain bim1, stronger effect = lower value 0.99 | locus YER110C, stronger effect = lower value 0.986 | locus YER111C, strain swi4, stronger effect = lower value 0.995 | locus YER155C, strain BEM2 (second series), stronger effect = lower value 0.986 | locus YER155C, strain BEM2, stronger effect = lower value 0.978 | locus YER167W, strain BCK2, stronger effect = lower value 0.98 | locus YFR010W, strain ubp6, stronger effect = lower value 0.974 | locus YGL078C, strain dbp3, stronger effect = lower value 0.988 | locus YGL086W, strain mad1, stronger effect = lower value 0.978 | locus YGL167C, strain pmr1, stronger effect = lower value 0.984 | locus YGL173C, strain kem1, stronger effect = lower value 1.01 | locus YGL227W, strain vid30, stronger effect = lower value 1.01 | locus YGL240W, strain doc1, stronger effect = lower value 0.997 | locus YGL248W, strain PDE1, stronger effect = lower value 0.976 | locus YGL253W, strain hxk2, stronger effect = lower value 0.992 | locus YGR078C, strain PAC10, stronger effect = lower value 1.01 | locus YGR135W, strain pre9, stronger effect = lower value 0.957 | locus YGR229C, strain SMI1, stronger effect = lower value 0.958 | locus YGR252W, strain gcn5, stronger effect = lower value 0.937 | locus YHR013C, strain ard1, stronger effect = lower value 1 | locus YHR027C, strain rpn1, stronger effect = lower value 1.01 | locus YHR030C, strain SLT2, stronger effect = lower value 0.986 and 1.08 | locus YHR079C, strain IRE1 (second series), stronger effect = lower value 0.996 | locus YHR079C, strain IRE1, stronger effect = lower value 1.11 | locus YHR094C, strain hxt1, stronger effect = lower value 0.984 | locus YHR129C, strain ARP1, stronger effect = lower value 0.988 | locus YHR142W, strain chs7, stronger effect = lower value 0.993 | locus YHR200W, strain rpn10, stronger effect = lower value 0.986 | locus YIL066C, strain RNR3, stronger effect = lower value 0.995 | locus YIL073C, strain SPO22, stronger effect = lower value 0.96 | locus YIL125W, strain kgd1, stronger effect = lower value 0.992 | locus YIR030C, strain dcg1, stronger effect = lower value 0.99 | locus YJL092W, strain hpr5, stronger effect = lower value 0.995 | locus YJL095W, strain BCK1 (second series), stronger effect = lower value 0.99 | locus YJL095W, strain BCK1, stronger effect = lower value 1.02 and 1.05 | locus YJL115W, strain asf1, stronger effect = lower value 0.988 | locus YJL129C, strain trk1, stronger effect = lower value 0.962 | locus YJL134W, strain LCB3, stronger effect = lower value 0.985 | locus YJL154C, strain vps35, stronger effect = lower value 0.998 | locus YJL164C, strain tpk1, stronger effect = lower value 1.02 | locus YJL166W, strain qcr8, stronger effect = lower value 1 | locus YJL168C, strain set2, stronger effect = lower value 0.998 | locus YJL187C, strain SWE1 (second series), stronger effect = lower value 1.01 | locus YJR043C, strain POL32, stronger effect = lower value 0.993
